D2 ag-1: agonists of human D2 dopamine receptor (beta-arrestin); P14416; DiscoveRx PathHunter D2 beta-arrestin, luminescence, 90 min; 100% = 57 uM dopamine signal; activation, % (no concentration beside the values); hit rate 0.084% among 360,000; AID 624465; in the data active = activation above about 40%
Target sequence (P14416 whole entry, looked up): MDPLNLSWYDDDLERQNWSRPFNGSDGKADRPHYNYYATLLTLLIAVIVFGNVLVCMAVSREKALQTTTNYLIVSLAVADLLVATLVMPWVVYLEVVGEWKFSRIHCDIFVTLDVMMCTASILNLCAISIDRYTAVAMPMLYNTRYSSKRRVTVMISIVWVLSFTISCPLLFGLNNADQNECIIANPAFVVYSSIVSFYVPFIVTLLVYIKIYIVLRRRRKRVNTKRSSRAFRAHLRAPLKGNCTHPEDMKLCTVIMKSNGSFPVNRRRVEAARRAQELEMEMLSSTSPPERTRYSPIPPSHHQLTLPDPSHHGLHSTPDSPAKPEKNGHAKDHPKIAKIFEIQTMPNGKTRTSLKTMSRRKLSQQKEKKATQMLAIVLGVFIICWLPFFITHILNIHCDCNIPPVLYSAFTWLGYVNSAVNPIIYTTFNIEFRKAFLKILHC
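Agonist mode: compounds alone added to overnight-plated D2 PathHunter cells for 90 min at 37 C, with 57 uM final dopamine (EC100) defining full response. Beta-arrestin recruitment detected by chemiluminescent reagent, read after 1 h at ambient temperature.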
D2 PAM-1: positive allosteric modulators of human D2 dopamine receptor | HEK293 T-REx D2, calcium flux, EC20 dopamine potentiation | potentiation, % at 10 µM | hit rate 0.34% among 340,000 | AID 485347;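 active = potentiation over 3 SD above the plate norm, cut at about 30% in these data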; also: 0% is about no effect
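Tetracycline-induced Hek293 Trex D2 cells, force-coupled to calcium, loaded with no-wash calcium dye. Compound added with 180 s kinetic read for agonism, then EC20 dopamine and a further 180 s read for potentiation.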
D2 antagonist: antagonizes the human D2 dopamine receptor; HEK293 TREx D2 cells, calcium flux, dopamine EC80; inhibition, % at 10 µM; P14416; hit rate 2% among 340,000; in the data active = inhibition above about 30%; inactive = below that, where a call was filed; also: 0% is about no effect
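Dopamine at EC80 is the agonist stimulus; test compounds precede it by 180 s. Calcium flux read kinetically in a force-coupled, inducible HEK293 T-REx D2 cell line.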
D2 ag-2: D2 dopamine receptor (human) agonism; HEK293 T-REx D2 cells, calcium flux agonist mode; AID 485358; P14416; activation, % at 2 µM; hit rate 0.53% among 340,000;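 active = activation over 3 SD above normal in the single-dose calcium agonist read, cut at about 30% in these data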; also: 0% is about no effect
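Agonism is scored from calcium flux in a force-coupled, inducible HEK293 cell line expressing D2, read kinetically for 180 s after compound addition against dopamine controls.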
D2 PAM-2: potentiates the human D2 dopamine receptor allosterically; P14416; DiscoveRx D2 beta-arrestin cells, luminescence, 90 min; 100% = 57 uM dopamine signal; potentiation, % (test concentration not listed); hit rate 0.23% among 360,000; in the data active = potentiation above about 50%
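PathHunter D2 cells, attached overnight at 37 deg C, received compound in DMSO plus dopamine at EC20 (50 nM final) for 90 min at 37 deg C. Beta-arrestin recruitment was read as luminescence after 1 h with detection reagent at ambient temperature.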
Starred values were filed as active, the others as inactive; ? = inconclusive; · = no result given. Hits are enriched below; roughly 2.4% of the tested compounds scored in any of these assays.

SMILES	D2 ag-1	D2 PAM-1	D2 antagonist	D2 ag-2	D2 PAM-2
CCOC(=O)c1c(NC(=O)OC)sc(C(=O)N(C)C)c1C	4	-5	69*	0	14
CC(NC(=O)/C(C#N)=C/c1ccc(N2CCOCC2)cc1)c1ccccc1 (stereo unspecified)	-4	32*	3	5	-6
NS(=O)(=O)c1ccc(-c2ccc(/C=N/NC(=O)c3ccc([N+](=O)[O-])cc3)o2)cc1	1	1	5	0	5
Cc1nn(CC(=O)NCc2ccccc2Br)c(=O)c2cc3occc3n12	·	8	·	0	·
COC(=O)c1ccc(OCC(O)CN2C(=O)c3ccccc3C2=O)cc1 (stereo unspecified)	1	-17	-4	38*	-2
COc1ccc(C)cc1S(=O)(=O)N(C)CC(=O)NCc1ccncc1	-1	8	33*	0	-2
Cc1cc(=O)oc2cc(OCC(O)CN3CCN(c4ccc(F)cc4)CC3)ccc12 (stereo unspecified)	?	-19	76*	73*	-7
Cn1c(=O)n(C/C=C/c2ccccc2)c(=O)c2c1nc1n2CCN1c1ccccc1	·	5	·	0	·
Cc1cc(OCc2cc(C(=O)N3CCN(C)C(=O)[C@@H]3C)no2)cc(C)c1Cl	0	30*	3	1	-14
FC(F)(F)c1ccc(N2CCOCC2)c(NC2=NCCCCC2)c1	2	-11	-10	0	-2
COc1ccc(-c2cc(=O)oc3cc(OC(C)C(=O)NC(Cc4c[nH]c5ccc(O)cc45)C(=O)O)ccc23)cc1 (stereo unspecified)	4	-5	-22	5	-14
COc1ccc(CN2COc3ccc4c(C)cc(=O)oc4c3C2)cc1	·	-4	·	0	·
COc1ccc(NC(=O)Cn2c(=O)oc3cc(S(=O)(=O)N4CCC(C)CC4)ccc32)c(OC)c1	·	0	·	0	·
Nc1ccc(C(=O)OCc2nc3ccccc3s2)cc1	-2	·	·	·	-3
O=C(CCn1c(=O)sc2ccccc21)NCc1ccccc1	-4	-19	20	0	-11
CCC(=O)N1c2ccccc2CC1C(=O)NCCCN1CCN(c2cccc(Cl)c2)CC1 (stereo unspecified)	·	-28	·	25	·
COc1ccc(C)cc1NC(=O)CN1C(=O)CSc2ccc(S(=O)(=O)N3CCCC3)cc21	-1	13	-5	0	-5
CCc1ccccc1NC(=O)C1COc2ccccc2C1 (stereo unspecified)	·	5	·	2	·
COc1ccccc1NS(=O)(=O)c1ccc(C(=O)NCC(c2ccco2)N(C)C)cc1 (stereo unspecified)	-1	-12	-12	1	-3
O=C(O)c1ccc(N/N=C/c2ccnc3ccccc23)cc1	-8	-5	40*	0	-5
Cc1ccccc1C(=O)N1CCC(C(=O)N(C)CCOc2ccccc2)CC1	-7	5	-3	0	-4
CCOc1ccccc1N(C)C(=O)c1sc2nc3n(c(=O)c2c1C)CCCC3	·	0	·	-1	·
Cc1cc(=O)c2ccccc2n1Cc1ccccc1	-4	-3	-2	-1	-12
CC(C)CNC(=O)N1[C@H](c2cccs2)[C@@H](C)C(=O)[C@@H](C)[C@@H]1c1cccs1	·	4	·	0	·
O=c1cc(-c2ccccc2Cl)oc2ccc([N+](=O)[O-])c(O)c12	0	-8	-21	-1	-11
SMILES	D2 ag-1	D2 PAM-1	D2 antagonist	D2 ag-2	D2 PAM-2
Cc1oc(-c2ccccc2Cl)nc1CSc1nc2c(c(=O)[nH]1)CCC2	14	5	35*	0	9
CC(NC(=O)Cn1cc2c(n1)CCCCC2)c1ccccc1 (stereo unspecified)	-2	1	35*	0	0
O=C(NC(Cc1ccc2c(c1)OCO2)C(=O)N1CCCC1C(=O)O)c1ccccc1 (stereo unspecified)	0	9	34*	-1	3
COC(=O)c1c(NC(=O)C(=O)NCC2CCCO2)sc2c1CC(C)(C)OC2 (stereo unspecified)	-1	-13	36*	0	-27
Cc1ccc2oc(=O)c3cc(C(=O)NCCCN4CCCC(C)C4)sc3c2c1 (stereo unspecified)	-2	-18	43*	0	-32
CCCCNCCOCCOc1ccccc1-c1ccccc1	2	-21	76*	0	-27
CC(C)N(Cc1nc(-c2ccccc2)no1)C(=O)CCCN1C(=O)c2ccccc2C1=O	4	35*	1	1	-12
CCc1cccc(C)c1NC(=O)c1cc(C)nc2c1c(C)nn2-c1cccc(Cl)c1C	·	3	·	0	·
COc1ccc2oc(-c3cccc(NC(=O)c4sc5c([N+](=O)[O-])cccc5c4Cl)c3)nc2c1	·	7	·	-2	·
COCCCNC(=O)c1cc2c(=O)oc3ccc(C)cc3c2s1	·	14	·	0	·
Cc1cc(C=C2C(=O)c3ccccc3C2=O)c(C)n1-c1ccc(Cl)cc1	-3	9	33*	1	-8
COc1cccc(NC(=O)Cn2c(=O)n(C)c(=O)c3sc4c(c32)COC(C)(C)C4)c1	-1	-11	43*	0	-5
Cc1ccc(NC(=O)Cn2cnc3c2c(=O)n(C)c(=O)n3C)cc1C	·	-3	·	0	·
Fc1ccc(-c2nc(Nc3ccc(F)c(Cl)c3)nc3c2COc2ccccc2-3)cc1	·	2	·	11	·
CCOC(=O)c1[nH]c2ccccc2c1NC(=O)c1cc(OC)c(OC)c(OC)c1	-1	·	·	·	-4
CN(C)S(=O)(=O)Nc1ccc(Oc2ccccc2)cc1	-1	3	35*	0	-20
CCC(NC(=O)c1ccc([N+](=O)[O-])cc1[N+](=O)[O-])c1ccccc1 (stereo unspecified)	11	7	-2	1	74*
COc1ccc(C2Nc3ccccc3C(=O)N2Cc2ccccc2)cc1CN1CCOCC1 (stereo unspecified)	-3	4	-3	0	-7
CCC(C(=O)Nc1cc(OC)ccc1OC)n1c(C)c2cnn(-c3ccccc3)c(=O)c2c1C (stereo unspecified)	·	8	·	-1	·
O=S(=O)(c1cccs1)N1CCN(CC(O)COC2CCCc3ccccc32)CC1 (stereo unspecified)	0	3	8	0	5
COc1ccc(/C=N/Nc2nnc(C)n2N)cc1OC	?	10	-1	0	57*
COc1cc(CO)ccc1Oc1nnnn1-c1ccc(C(N)=O)cc1	-1	-6	31*	0	-6
COc1ccccc1N1CCN(CC(O)c2c(C)[nH]c3ccccc23)CC1 (stereo unspecified)	-4	-13	65*	0	-33
COc1ccc(NC(=O)C2(c3ccc(NC(=O)c4ccc(C)cc4)cc3)CCCC2)cc1	0	-4	34*	0	8
S=C(NCCc1ccccc1)Nc1ccccc1N1CCOCC1	-5	1	45*	1	-7
O=C(OCCc1cc2ccccc2c(=O)o1)c1ccc(F)cc1	-2	7	3	-3	-7
O=C(COC(=O)c1cc(-c2cccs2)nn1-c1ccccc1)Nc1ccc(Cl)c([N+](=O)[O-])c1	-1	-3	44*	15	-7
COc1ccc(N(C(=O)c2snc(C(N)=O)c2N)C(C(=O)NCc2ccccc2)c2ccc(O)cc2)cc1 (stereo unspecified)	0	-3	0	0	1

Compound activity as filed in PubChem.
